Screening results as filed in PubChem BioAssay.
ANO1 activ: TMEM16A chloride channel activators or potentiators, primary screen, cell-based, HTS; Anoctamin-1 (Mus musculus), Q8BHY3; HEK293 TMEM16A/YFP-H148Q/I152L, iodide quench fluorescence; active compounds read low; B-score at 10 µM; 0.3% of 340,000 active; AID 623877, 2012;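 active = fluorescence-ratio B-score plate-corrected deviation score at least 3 library SD below zero, with starting fluorescence score within 5 deviations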;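 also: channel opened by trigger with iodide after compound preincubation; score built on the fluorescence ratio of max minus min over baseline; more negative score means more quench and so TMEM16A activation or potentiation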
TLR4 MyD88 comp: inhibitors of TLR4-MyD88 association in cells, primary screen, cell-based, HeLa CL3-4, BLA complementation, FRET ratio; HeLa CL3-4 TLR4/MyD88 BLA complementation; inhibition, % at 8.4 µM; 0.18% of 200,000 active; AID 861, 2007; in the data active = inhibition above about 25%
ANO1 block: TMEM16A chloride channel inhibitors, primary screen, cell-based, HTS. Anoctamin-1 (Mus musculus), Q8BHY3. HEK293 TMEM16A/YFP iodide influx fluorescence, ionomycin. normalized B-score (activity score, 25-100; higher = stronger inhibition) at 10 µM. 1.2% of 310,000 active. AID 588511, 2011;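 active = ratio plate-corrected score three or more library SD toward inhibition, starting fluorescence score within five deviations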;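 also: score derived from kinetic fluorescence span divided by baseline fluorescence per well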
NOD2-RIPK2 inh: NOD2-RIPK2 binding disruptors in cells, primary screen, fluorescence, CHO cells, BLA complementation; Receptor-interacting serine/threonine-protein kinase 2 (Homo sapiens), O43353; CCF4 ratio; inhibition, % at 4.98 µM; 0.38% of 360,000 active; in the data active = inhibition above about 21%
TLR9-MyD88 inh: inhibitors of TLR9-MyD88 association in cells, primary screen, cell-based, CHO, BLA complementation, fluorescence. 0.21% of 340,000 active. inhibition, % at 4.98 µM. CCF4 FRET ratio. Toll-like receptor 9 (Homo sapiens) + Myeloid differentiation primary response protein …. AID 504734, 2011;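 active = inhibition above the mean over all tested compounds plus 3 SD, cut at about 21% in these data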
HTR2A ag: mouse Htr2a agonists via beta-arrestin recruitment, primary screen, cell-based, luminescence | 5-hydroxytryptamine receptor 2A (Mus musculus), P35363 | CHO-K1 mHTR2A beta-arrestin complementation; percent of 30 µM serotonin response | activation, % at 7.6 µM | 0.66% of 360,000 active | AID 624169, 2012;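 active = activation above a run cutoff, the mean activation of all tested compounds plus 3 SD, cut at about 14% in these data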
TMEM16A reconf: TMEM16A chloride channel inhibitors, confirmation, cell-based, re-confirmation; shares compounds with ANO1 block; HEK293 TMEM16A/YFP-H148Q, iodide quench fluorescence; ionomycin added to raise cell calcium; inhibition, % at 10 µM; 39% of 2,300 active;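 active = mean duplicate percent inhibition, scaled so buffer wells are 0 and the reference blocker 100, over three buffer SD above buffer mean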
HEK293 Ca mobil: calcium mobilization in TMEM16A/YFP HEK293 cells, confirmation, counter-screen for TMEM16A inhibitor project; AID 652231, 2013; Fluo4 calcium mobilization; calcium response (% of ionomycin), % at 10 µM; shares compounds with ANO1 block; 2% of 2,300 active;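 active = duplicate-averaged calcium signal over 20% of the ionomycin maximum, relative to buffer baseline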;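 also: each well's signal is peak minus trough fluorescence divided by its pre-addition baseline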
Parental YFP cnt: iodide YFP quench changes in parental YFP-HEK293, counter-screen for TMEM16A inhibitor project, cell-based. shares compounds with ANO1 block. ionomycin. YFP ratio F(max-min)/F0 at 10 µM. 2,300 tested, under 10 active. AID 652233, 2013;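 active = yellow fluorescent protein signal ratio exceeding the buffer control mean by over 5 SD of those controls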;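 also: ratio is mean of duplicate wells from kinetic YFP trace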
ClC-1 rat inh: ClC-1 chloride channel inhibition, selectivity assay for TMEM16A inhibitor project, cell-based, voltage-dependent ClC-1. CHO ClC-1-YFP, iodide influx fluorescence quench; iodide control reads 0, buffer control 100. 2,300 tested, under 10 active. ratio percent, % at 10 µM. shares compounds with ANO1 block;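 active = duplicate-mean ratio percent above the mean of iodide-only control wells, which defines zero, plus 5 of their SD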;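 also: higher percent means stronger block of ClC-1 iodide influx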
Large screens that a line does not name were inactive (follow-up assays come after a bar, where shown). In the library only some 2.4% were active in any assay of this set; here they are far more common.

CCOc1ccc(CCNC(=O)c2ccc(N3CCCC3=O)cc2)cc1OCC	ANO1 block 25 | TMEM16A reconf inactive | HEK293 Ca mobil inactive | Parental YFP cnt inactive | ClC-1 rat inh inactive
COc1ccc2cc3cc(C(=O)Nc4ccc5c(c4)OCO5)oc3nc2c1	ANO1 block 100 | TMEM16A reconf inactive | HEK293 Ca mobil inactive | Parental YFP cnt inactive | ClC-1 rat inh inactive
CC(C)c1ccc(NC2CCCN(C(=O)c3n[nH]c4c3CCC4)C2)cc1 (configuration not stated)	ANO1 block 25 (no result: TLR4 MyD88 comp) | TMEM16A reconf 20% | HEK293 Ca mobil inactive | Parental YFP cnt inactive | ClC-1 rat inh inactive
O=C(Nc1nc(-c2ccc(Cl)s2)cs1)c1cccs1	ANO1 block 25 | TMEM16A reconf inactive | HEK293 Ca mobil inactive | Parental YFP cnt inactive | ClC-1 rat inh inactive
CCCn1c(=O)c(C(=O)NNC(=O)c2ccccc2Cl)c(O)c2ccccc21	ANO1 activ -4.6, ANO1 block 100 (no result: TLR4 MyD88 comp) | TMEM16A reconf inactive | HEK293 Ca mobil inactive | Parental YFP cnt inactive | ClC-1 rat inh inactive
Cc1cc(C)c(C#N)c(SCC2COc3ccccc3O2)n1 (configuration not stated)	ANO1 block 100 | TMEM16A reconf inactive | HEK293 Ca mobil inactive | Parental YFP cnt inactive | ClC-1 rat inh inactive
O=c1[nH]cnc2c1ncn2C1OCC(O)C(O)C1O (configuration not stated)	none (no result: TLR4 MyD88 comp, ANO1 block)
Cc1ccc(NC(=O)c2cc(-c3ccccc3)nn2-c2ccccc2)cc1	none
CN(C)C(=O)c1ccc(-c2cc3onc(-c4ccccc4)c3c(=O)n2C)cc1	none (no result: TLR4 MyD88 comp, ANO1 block)
O=C(Nc1ccc2c(c1)OCO2)C1CCN(Cc2cnn(-c3ccccc3)c2-n2cccc2)CC1	ANO1 block 100 | TMEM16A reconf inactive | HEK293 Ca mobil inactive | Parental YFP cnt inactive | ClC-1 rat inh inactive
CCCCC1(C)OC(=O)C(=Cc2ccc(N(C)C)cc2)C(=O)O1 (configuration not stated)	HTR2A ag 20 | TMEM16A reconf 22% | HEK293 Ca mobil inactive | Parental YFP cnt inactive | ClC-1 rat inh inactive
N#Cc1c(NC(=O)c2ccc([N+](=O)[O-])o2)sc2c1CCC2	ANO1 block 100 (no result: TLR4 MyD88 comp) | TMEM16A reconf 41% | HEK293 Ca mobil inactive | Parental YFP cnt inactive | ClC-1 rat inh inactive
O=C(CCCSc1nc2ccccc2[nH]1)N1CCN(c2ccc([N+](=O)[O-])cc2)CC1	ANO1 block 25 | TMEM16A reconf 20% | HEK293 Ca mobil inactive | Parental YFP cnt inactive | ClC-1 rat inh inactive
CC(C)c1ccc(S(=O)(=O)/N=C2/C=CC(=O)c3ccccc32)cc1	none (no result: ANO1 activ, ANO1 block, NOD2-RIPK2 inh, TLR9-MyD88 inh, HTR2A ag)
Cc1ccc(C(=O)Nc2ccc(O)cc2C(=O)O)cc1C	none
COCC(N)(c1ccccc1)c1nc2ccccc2n1C (configuration not stated)	ANO1 block 25 | TMEM16A reconf inactive | HEK293 Ca mobil inactive | Parental YFP cnt inactive | ClC-1 rat inh inactive
O=C(CCCCC(=O)OCC1COCO1)OCC1COCO1 (configuration not stated)	none (no result: TLR4 MyD88 comp, ANO1 block)
COC(=O)c1ccc(-c2cc3onc(-c4ccccc4)c3c(=O)n2C)cc1	ANO1 block 25 (no result: TLR4 MyD88 comp) | TMEM16A reconf inactive | HEK293 Ca mobil inactive | Parental YFP cnt inactive | ClC-1 rat inh inactive
O=C(Cc1ccccc1)OCC(=O)c1cccc([N+](=O)[O-])c1	none (no result: TLR4 MyD88 comp, ANO1 block)
CC1CC(C)CN(c2nc(N(C)c3ccccc3)nc(N)c2[N+](=O)[O-])C1 (configuration not stated)	ANO1 block 25 (no result: TLR4 MyD88 comp) | TMEM16A reconf inactive | HEK293 Ca mobil inactive | Parental YFP cnt inactive | ClC-1 rat inh inactive
C[C@@H](CSc1ccc(Br)cc1)CN1CC[C@H](C(C)(C)C)CCC1=O	none (no result: TLR4 MyD88 comp, ANO1 block)
NC(=O)c1ccc(Oc2ccc3ccc(=O)oc3c2)c([N+](=O)[O-])c1	none
CCCSc1nsc(NC(=O)Nc2ccc(F)cc2F)n1	ANO1 block 100 (no result: TLR4 MyD88 comp) | TMEM16A reconf 66.5% | HEK293 Ca mobil inactive | Parental YFP cnt inactive | ClC-1 rat inh inactive
CC(C)(C)OC(=O)C[C@H]1C/C=C\C[C@H](CC(=O)N(CCO)Cc2ccccc2)C(=O)NCCOC1=O	none (no result: TLR4 MyD88 comp, ANO1 block)
Cc1ccc(/C=N\NC(=O)Cc2cccn2C)o1	none (no result: TLR9-MyD88 inh)
O=C(c1cnn2c1NC(c1ccco1)CC2C(F)(F)F)N1CCN(c2cccc(Cl)c2)CC1 (configuration not stated)	ANO1 block 25 | TMEM16A reconf inactive | HEK293 Ca mobil inactive | Parental YFP cnt inactive | ClC-1 rat inh inactive
CC(C)(C)c1ccc(-n2ncc3c2CCCC3NC(=O)c2ccncc2)cc1 (configuration not stated)	none (no result: TLR4 MyD88 comp)
COc1ccccc1OCCC(=O)OCC(=O)Nc1ccc2c(c1)OCCO2	none (no result: TLR4 MyD88 comp, ANO1 block)
O=C(OCc1ccccn1)c1ccc(COc2ccc3ccccc3c2)o1	ANO1 block 25 (no result: TLR4 MyD88 comp) | TMEM16A reconf 32% | HEK293 Ca mobil inactive | Parental YFP cnt inactive | ClC-1 rat inh inactive
Cc1nnsc1C(=O)NC1CCCc2c1cnn2-c1ccccc1F (configuration not stated)	ANO1 block 100 (no result: TLR4 MyD88 comp) | TMEM16A reconf inactive | HEK293 Ca mobil inactive | Parental YFP cnt inactive | ClC-1 rat inh inactive
CN(C)c1nc(N)nc(CSc2n[nH]c(-c3ccccc3)n2)n1	none
Cc1ccc(C(=O)Nc2nnc(C)s2)cc1	none (no result: TLR9-MyD88 inh)
O=C(Nc1nc(-c2ccccc2)cs1)c1ccc2c(=O)n3c(nc2c1)CCCCC3	ANO1 block 100 | TMEM16A reconf inactive | HEK293 Ca mobil inactive | Parental YFP cnt inactive | ClC-1 rat inh inactive
CN1CCN(C2CCCCCC2)CC1	ANO1 block 25 | TMEM16A reconf inactive | HEK293 Ca mobil inactive | Parental YFP cnt inactive | ClC-1 rat inh inactive
Cc1ccc(-c2onc(C)c2C)cc1S(=O)(=O)N1CCOc2ccccc21	ANO1 block 100 (no result: TLR4 MyD88 comp) | TMEM16A reconf inactive | HEK293 Ca mobil inactive | Parental YFP cnt inactive | ClC-1 rat inh inactive
